Inconclusive results are not listed. Active and inactive are the calls of the source. The call rests on the fitted dose curve; in most records, active means well fitted curve in the direction sought with a large enough effect; inconclusive means small, poorly fitted or top-dose-only effect, or another doubt; inactive means no such curve, though single readings can be large; an effect the other way counts as inactive or inconclusive.
Key:
MCC-13 = test: qHTS assay to identify novel small-molecules to repurpose for Merkel cell carcinoma treatment (AID 1296009); conditions: MCC and control cell lines, CellTiter-Glo viability, 72 h; series mostly up to 46 µM; further: nearly all actives have a fitted effect of over 60% in size
In short: (§1)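 CellTiter-Glo luminescence after 72 hr compound exposure at 37 degree celsius gave cell viability. Libraries NPC and MIPE were run as 8- and 11-point dose responses; RLUs normalized to DMSO (negative) and no-cell (cytotoxicity) controls.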

MKL-1 = test: as above; conditions: MCC and control cell lines, CellTiter-Glo viability, 72 h; series mostly up to 46 µM
In short: as §1

MKL-2 = test: as above; conditions: MCC and control cell lines, CellTiter-Glo viability, 72 h; series mostly up to 46 µM
In short: as §1

WaGa = test: as above; conditions: MCC and control cell lines, CellTiter-Glo viability, 72 h; series mostly up to 46 µM
In short: as §1

C33A = test: Primary qHTS to identify gynecologic anti-cancer compounds using libraries of approved drugs and bioactive compounds (AID 1345084); conditions: Gynecologic cancer cell panel viability, ATPlite luminescence, 48 h; series mostly up to 57.5 µM; further: nearly all actives have a fitted effect of over 55% in size
In short: (§2)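 Luminescence from the ATPlite ATP-monitoring reagent indicates viable cell number; lower signal means cytotoxicity. Cells received compound 16 h after seeding and were exposed for 48 h across five concentrations.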

CAOV3 = test: as above; conditions: Gynecologic cancer cell panel viability, ATPlite luminescence, 48 h; series mostly up to 57.5 µM
In short: as §2

CASKI = test: as above; conditions: Gynecologic cancer cell panel viability, ATPlite luminescence, 48 h; series mostly up to 57.5 µM
In short: as §2

Es-2 = test: as above; conditions: Gynecologic cancer cell panel viability, ATPlite luminescence, 48 h; series mostly up to 57.5 µM
In short: as §2

HeLa = test: as above; conditions: Gynecologic cancer cell panel viability, ATPlite luminescence, 48 h; series mostly up to 57.5 µM
In short: as §2

Hek293T = test: as above; conditions: Gynecologic cancer cell panel viability, ATPlite luminescence, 48 h, control line for the selectivity index; series mostly up to 57.5 µM
In short: as §2

JEG-3 = test: as above; conditions: Gynecologic cancer cell panel viability, ATPlite luminescence, 48 h; series mostly up to 57.5 µM
In short: as §2

OV90 = test: as above; conditions: Gynecologic cancer cell panel viability, ATPlite luminescence, 48 h; series mostly up to 57.5 µM
In short: as §2

PA-1 = test: as above; conditions: Gynecologic cancer cell panel viability, ATPlite luminescence, 48 h; series mostly up to 57.5 µM
In short: as §2

SKOV3 = test: as above; conditions: Gynecologic cancer cell panel viability, ATPlite luminescence, 48 h; series mostly up to 57.5 µM
In short: as §2

Tov-21-G = test: as above; conditions: Gynecologic cancer cell panel viability, ATPlite luminescence, 48 h; series mostly up to 57.5 µM
In short: as §2

Tov112D = test: as above; conditions: Gynecologic cancer cell panel viability, ATPlite luminescence, 48 h; series mostly up to 57.5 µM
In short: as §2

[1] = Drug repurposing screens with cells derived from glioblastoma tumor samples (AID 1345199); conditions: GBM patient neurospheres viability, ATP luminescence, 48 h; further: nearly all actives have a fitted effect of over 40% in size
In short: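 Primary testing used CD133+ neurospheres from four GBM patients, seven concentrations, 48 h exposure and ATP-based viability; confirmation added three slower-growing patient lines.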

UISO = test: qHTS assay to identify novel small-molecules to repurpose for Merkel cell carcinoma treatment (AID 1296009); conditions: MCC and control cell lines, CellTiter-Glo viability, 72 h; series mostly up to 46 µM; further: nearly all actives have a fitted effect of over 60% in size
In short: as §1

NIH3T3 = test: as above; conditions: MCC and control cell lines, CellTiter-Glo viability, 72 h; at 44.8 µM (top of the series) unless noted
In short: as §1

[2] = at 45.9 µM (top of the series), tumour line B
[3] = at 45.9 µM (top of the series), tumour line D
[4] = at 46 µM (top of the series), tumour line A
[5] = at 46.1 µM (top of the series), tumour line C
[6] = at 20 µM (top of the series), tumour line C
[7] = at 21.2 µM (top of the series), tumour line B
[8] = at 21.2 µM (top of the series), tumour line D
On the % scale 0 is the no-effect control and ±100 the full control effect.

O=C1C(c2[nH]c3ccccc3c2O)=Nc2ccccc21
inactive: outcome (MCC-13) | outcome (MKL-1) | outcome (MKL-2) | outcome (WaGa) | outcome (C33A) | outcome (CAOV3) | outcome (CASKI) | outcome (Es-2) | outcome (HeLa) | outcome (Hek293T) | outcome (JEG-3) | Potency (OV90) | outcome (PA-1) | outcome (SKOV3) | outcome (Tov-21-G) | outcome (Tov112D) | activity, negative = cell killing [1, 2] -10% | activity, negative = cell killing [1, 3] -9.74% | activity, negative = cell killing [1, 4] -34.1% | activity, negative = cell killing [1, 5] -13.3%

NS(=O)(=O)c1cc2c(cc1C(F)(F)F)NCNS2(=O)=O
inactive: outcome (MCC-13) | outcome (MKL-1) | outcome (MKL-2) | outcome (UISO) | outcome (WaGa) | outcome (C33A) | outcome (CASKI) | outcome (Es-2) | outcome (HeLa) | outcome (Hek293T) | outcome (JEG-3) | Potency (OV90) | outcome (PA-1) | outcome (SKOV3) | outcome (Tov-21-G) | outcome (Tov112D) | activity, negative = cell killing [1, 6] -8.4% | activity, negative = cell killing [1, 7] 8.4% | activity, negative = cell killing [1, 8] -16.1% | activity, negative = cell killing ([1]; at 21.3 µM (top of the series), tumour line A) -5.19%

FC(F)(F)C(Cl)Br (stereo not drawn)
inactive: outcome (MCC-13) | outcome (MKL-1) | outcome (MKL-2) | outcome (NIH3T3) | outcome (UISO) | outcome (WaGa) | outcome (C33A) | outcome (CAOV3) | outcome (CASKI) | outcome (Es-2) | outcome (HeLa) | outcome (Hek293T) | outcome (JEG-3) | Potency (OV90) | outcome (PA-1) | outcome (SKOV3) | outcome (Tov-21-G) | outcome (Tov112D) | activity, negative = cell killing [1, 2] -5.12% | activity, negative = cell killing [1, 3] -3.03% | activity, negative = cell killing [1, 4] -22.4% | activity, negative = cell killing [1, 5] -0.139%

CCOc1ccc(C(=O)OCCN(CC)CC)cc1
inactive: outcome (MCC-13) | outcome (MKL-1) | outcome (MKL-2) | outcome (UISO) | outcome (WaGa) | outcome (C33A) | outcome (CASKI) | outcome (Es-2) | outcome (HeLa) | outcome (Hek293T) | outcome (JEG-3) | Potency (OV90) | outcome (PA-1) | outcome (SKOV3) | outcome (Tov-21-G) | outcome (Tov112D) | activity, negative = cell killing [1, 2] -7.64% | activity, negative = cell killing [1, 3] -13.5% | activity, negative = cell killing [1, 4] -29% | activity, negative = cell killing [1, 5] -17.9%

CCCCCC(N)=O
inactive: outcome (MCC-13) | outcome (MKL-1) | outcome (MKL-2) | outcome (NIH3T3) | outcome (UISO) | outcome (WaGa) | outcome (C33A) | outcome (CASKI) | outcome (Es-2) | outcome (HeLa) | outcome (Hek293T) | outcome (JEG-3) | Potency (OV90) | outcome (PA-1) | outcome (SKOV3) | outcome (Tov-21-G) | outcome (Tov112D) | activity, negative = cell killing [1, 2] -6.65% | activity, negative = cell killing [1, 3] -23.8% | activity, negative = cell killing [1, 4] -18.7% | activity, negative = cell killing [1, 5] -14.8%

CCCCCCCC(=O)OCC(COC(=O)CCCCCCC)OC(=O)CCCCCCC
inactive: outcome (MCC-13) | outcome (MKL-1) | outcome (MKL-2) | outcome (UISO) | outcome (WaGa) | outcome (C33A) | outcome (CAOV3) | outcome (CASKI) | outcome (Es-2) | outcome (HeLa) | outcome (Hek293T) | outcome (JEG-3) | Potency (OV90) | outcome (PA-1) | outcome (SKOV3) | outcome (Tov-21-G) | outcome (Tov112D) | activity, negative = cell killing [1, 2] -10.1% | activity, negative = cell killing [1, 3] -25.3% | activity, negative = cell killing [1, 5] -9.12%

CCN[C@H]1CN(CCCOC)S(=O)(=O)c2sc(S(N)(=O)=O)cc21
inactive: outcome (MCC-13) | outcome (MKL-1) | outcome (MKL-2) | outcome (NIH3T3) | outcome (UISO) | outcome (WaGa) | outcome (C33A) | outcome (CAOV3) | outcome (CASKI) | outcome (Es-2) | outcome (HeLa) | outcome (Hek293T) | outcome (JEG-3) | Potency (OV90) | outcome (SKOV3) | outcome (Tov-21-G) | outcome (Tov112D) | activity, negative = cell killing [1, 6] -0.607% | activity, negative = cell killing [1, 7] -9.2% | activity, negative = cell killing [1, 8] 8.52%

O=C(O)CCCCC1CCSS1 (stereo not drawn)
inactive: outcome (MCC-13) | outcome (MKL-1) | outcome (MKL-2) | outcome (UISO) | outcome (WaGa) | outcome (C33A) | outcome (CASKI) | outcome (Es-2) | outcome (HeLa) | outcome (Hek293T) | outcome (JEG-3) | Potency (OV90) | outcome (PA-1) | outcome (SKOV3) | outcome (Tov-21-G) | outcome (Tov112D) | activity, negative = cell killing [1, 2] -9.35% | activity, negative = cell killing [1, 3] -12.2% | activity, negative = cell killing [1, 5] -7.1%

Cc1cc(=O)[nH]c(=S)[nH]1
inactive: outcome (MCC-13) | outcome (MKL-1) | outcome (MKL-2) | outcome (NIH3T3) | outcome (UISO) | outcome (WaGa) | outcome (C33A) | outcome (CAOV3) | outcome (CASKI) | outcome (Es-2) | outcome (HeLa) | outcome (Hek293T) | outcome (JEG-3) | Potency (OV90) | outcome (PA-1) | outcome (Tov-21-G) | outcome (Tov112D) | activity, negative = cell killing [1, 2] -11.2% | activity, negative = cell killing [1, 3] 2.62% | activity, negative = cell killing [1, 5] -26.3%

CC(=O)N1C[C@H](O)C[C@H]1C(=O)O
inactive: outcome (MCC-13) | outcome (MKL-1) | outcome (MKL-2) | outcome (NIH3T3) | outcome (UISO) | outcome (WaGa) | outcome (C33A) | outcome (CAOV3) | outcome (CASKI) | outcome (Es-2) | outcome (HeLa) | outcome (Hek293T) | outcome (JEG-3) | Potency (OV90) | outcome (PA-1) | outcome (Tov-21-G) | outcome (Tov112D) | activity, negative = cell killing [1, 2] -12.7% | activity, negative = cell killing [1, 3] 12.1% | activity, negative = cell killing [1, 4] -19.6% | activity, negative = cell killing [1, 5] -5.75%

Reference: PubChem BioAssay (NCATS)
